The values below come from ChEMBL document CHEMBL4513216, “Probing the Open Global Health Chemical Diversity Library for Multistage-Active Starting Points for Next-Generation Antimalarials” (ACS Infect Dis, 2020).

In all, about 69,000 compounds went through this assay and about 8,600 (12%) showed an effect of 50% or more. What follows is part of a selection rich in strong results, with near analogues and random picks from the rest.

The assay concerns Plasmodium berghei. Put plainly: Screen against P. berghei liver stage (PbLuc), transformed with Luciferase, at 10uM. It is filed as functional, HepG2. The conditions noted are these: tested at 10 uM.
On to `CCc1csc(CNCC(=O)Nc2ccc(Cl)c(C)c2)n1`, for which the INHIBITION is 49%.

With `CSCCC(NC(=O)c1ccc2ccccc2n1)C(=O)NC(C)C` (stereo unspecified), the INHIBITION is 40.5%.

In the case of `CN(Cc1ccc(F)cc1)C(=O)Nc1cccnc1N1CCCC1`, the INHIBITION is listed as -2.33%.

As for `CC(C)N(CC(N)=O)Cc1cccc(Br)c1`, the INHIBITION amounted to 16.6%.

Turning to `CC(C)c1sc(Cl)nc1C(=O)N1CCN(Cc2ccccc2)CC1`, the INHIBITION is 10.9%.

For `Cn1nc(C(=O)NC2(c3ccccc3)CCC2)ccc1=O`, the INHIBITION was determined as -4.35%.

As for `CN1CCC(n2nc(CC3CC3)nc2-c2ccc(F)cc2Cl)CC1`, the INHIBITION is given as 34.9%.

In the case of `CO[C@H]1CN(Cc2ccccc2F)[C@@H]2CCCO[C@H]12`, the INHIBITION is 68.8%.

Take `O=C(c1coc(COc2ccccc2F)n1)N1CCCO1`: the INHIBITION is on record as -4.235%.

Regarding `Cc1csc(N2CCN(C(=O)C(C)n3cncn3)CC2)n1` (stereo unspecified), the INHIBITION is reported as 60.5%.

With `COc1cccc(CN2C[C@@H]3COC[C@]3(COc3cccnc3)C2)c1`, the INHIBITION is listed as 67.2%.

Regarding `Cc1ccc(C)c(CN2C[C@@H]3CC[C@H]2CN(C(=O)c2cccnc2)C3)c1`, the INHIBITION is -70.7%.

Turning to `C=Cn1ncc(CN2C[C@@H]3CCCN3C[C@@H]2CCSC)c1C`, the INHIBITION turned out to be 30.8%.

For the compound `Cc1ccc(C(NC(=O)C2CCC(O)CC2)c2cccnc2)cc1C` (stereo unspecified), the INHIBITION was 7.84%.

Take `CC(O)(CNC(=O)c1cccnc1-n1cccn1)c1ccsc1` (stereo unspecified): the INHIBITION is listed as 61.1%.

In the case of `NC(=O)NC(CC(=O)N1CCc2sccc2C1)c1cccc(Br)c1` (stereo unspecified), the INHIBITION is given as 14.9%.

For the compound `CCOc1cc(C)nc(N2CCN(C(=O)Cn3cc(C)cn3)CC2)n1`, the INHIBITION was -83.4%.

Regarding `Cc1nc(CN2C(=O)C[C@H]3[C@H]2CCN3C2CCOCC2)cs1`, the INHIBITION is reported as 20.1%.

With `CCCc1nc(C(C)(C)NC(=O)C2CC(=O)N(CC(C)C)C2)no1` (stereo unspecified), the INHIBITION was -5.25%.

For the compound `CCc1ccc(CN2CCC3(CC2)C(=O)N(C)CCN3CC2CC2)cc1`, the INHIBITION was determined as -17.1%.

Regarding `Cc1cc(CN2CCC3(CC2)CC(Nc2ncccn2)CO3)nn1C` (stereo unspecified), the INHIBITION came out at -0.813%.

Consider `Cc1cc(C)n(CC2CCCN2Cc2ncc(C(C)(C)C)o2)n1` (stereo unspecified), for which the INHIBITION is recorded as -25.6%.

In the case of `COc1ccc(CC(=O)N2CC(=O)NCC(C)(C)C2)cc1`, the INHIBITION is reported as 60.1%.

`Cn1cc(CN2CCCC3(CCN(Cc4ccncc4)C3=O)C2)cn1` (stereo unspecified): the INHIBITION was determined as 43.1%.

For the compound `COc1cc2nc3n(c(=O)c2cc1OC)CCN(C(=O)C1CCC1)CC3`, the INHIBITION amounted to 23.4%.

In the case of `Cc1cc(C)n(CC(C)Nc2ncnc3c2CCNC3)n1` (stereo unspecified), the INHIBITION is 29.4%.

As to `CC(C)NCC1OCCc2cn(C)nc21` (stereo unspecified), the INHIBITION came to 55.5%.

Regarding `Cn1c(CN2CCOC[C@H]2c2nc(C(C)(C)C)co2)nc2ccccc21`, the INHIBITION is 52%.

As for `Cc1cc(C)c(C(=O)N2CCOCC2c2c(C)n[nH]c2C)o1` (stereo unspecified), the INHIBITION is given as -8.4%.

On to `O[C@]12CCNC[C@H]1CN(c1ccnc3ccccc13)CC2`, for which the INHIBITION is 56.7%.

Turning to `CCn1nc(C)c2nc(C)nc(N(C)Cc3ccco3)c21`, the INHIBITION was 43.3%.

On to `Cc1csc(C(C)(C)NCc2ncc(-c3ccccc3)o2)n1`, for which the INHIBITION is on record as -20.3%.

Take `Cn1ccnc1CN1CCc2ncnc(N3CCCC(C#N)C3)c2CC1` (stereo unspecified): the INHIBITION was 11.3%.

For `Cc1cccc(CN2C(=O)CC[C@@H]3[C@H]2CCN3Cc2nccn2C)n1`, the INHIBITION was 40.4%.

With `O=C(c1cn(-c2ccccc2Cl)nn1)N1CCSCC1`, the INHIBITION is reported as -28.8%.

Take `Cc1ccc2[nH]c(CN3CC[C@@H](N4CCN(C)CC4)[C@H](O)C3)c(C)c2c1`: the INHIBITION was 34%.

As to `Cc1ccnc(N2CCN(Cc3ccccc3)CC(O)C2)c1` (stereo unspecified), the INHIBITION was 43.9%.

In the case of `CSC(C)C(=O)N1CCCN(Cc2cnn(C(C)C)c2)CC1` (stereo unspecified), the INHIBITION was -19.9%.

For the compound `CCC(c1ccc(F)cc1F)S(=O)(=O)CCO` (stereo unspecified), the INHIBITION is 23.8%.

Regarding `O=C(NCC1CCCO1)N1CCN(Cc2ccc3c(c2)CCO3)CC1` (stereo unspecified), the INHIBITION was found to be -21.5%.

Take `Cc1ccc(S(=O)(=O)N2Cc3c(CN(C)C)nn(C)c3C2)cc1`: the INHIBITION was 0.542%.

As to `c1nc(CCNc2nc(C3CC3)nc3c2CCNCC3)c[nH]1`, the INHIBITION turned out to be -3.77%.

As for `Cc1nn(CCN2CCSCC2)cc1CNCC1CC1`, the INHIBITION was determined as -22%.

Consider `Cc1sc2c(C3CCCN(S(C)(=O)=O)C3)nc(C)n2c1C` (stereo unspecified), for which the INHIBITION turned out to be -22.6%.

For `OCCN1CCN(Cc2coc(-c3cccc(F)c3)n2)CC1`, the INHIBITION worked out at 48.4%.

For `CC(CNCc1ccc(Br)cc1)Oc1ccccn1` (stereo unspecified), the INHIBITION is reported as 13%.

Regarding `CCOc1cc2c(cc1CN1CCC3(CCCNC3=O)C1)CCC2` (stereo unspecified), the INHIBITION is given as 41.2%.

Take `Cc1n[nH]c(C)c1S(=O)(=O)N(C)Cc1nn(C)c(Cl)c1Cl`: the INHIBITION came to 23.8%.

In the case of `CC(C)c1nnc(CN2CCCC(Cn3cncn3)C2)o1` (stereo unspecified), the INHIBITION is 22.03%.

Consider `CC1CCCN1Cc1cccc(C(=O)Nc2ccc3c(c2)CCC3=O)c1` (stereo unspecified), for which the INHIBITION was found to be 58.6%.

Consider `CC(c1cccs1)N(C)Cc1cnc(-c2ccccn2)nc1` (stereo unspecified), for which the INHIBITION is recorded as 66.5%.

`COc1ccc(-c2nc(C(=O)NCC3CCOC3)cs2)cc1OC` (stereo unspecified): the INHIBITION is given as 34.7%.

As for `NC(=O)c1cc(NC(=O)N2CCOCC2)ccc1F`, the INHIBITION was 33.5%.

In the case of `NC(=O)c1ccc(N2CCCCC2)c(NC(=O)c2ccc(F)cc2F)c1`, the INHIBITION is recorded as 89.1%.

As to `N#Cc1cc2c(nc1O)CCCCC2`, the INHIBITION worked out at 23.4%.

For the compound `CC(C)OCCN1CCC(Nc2nccnc2C#N)CC1`, the INHIBITION was 33.1%.
